Source: PubChem BioAssay (NCI)
Where “and” joins values, the source holds several entries; their conditions need not be identical. Identical values can stand only once. The panel holds about 79,000 compounds, 15% with a hit somewhere; the sample as a whole holds those more often. More than one record can exist for a structure, and the calls need not agree. Calls of active or inactive are those of the source. No stated cut-off is given here; in the data, active means growth inhibition above about 70%; inactive means the rest.

Columns and labels:
[1] = NCI Yeast Anticancer Drug Screen. Data for the rad50 strain (AID 155);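 further: 0% = growth of vehicle-only cultures of the same strain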; conditions: S. cerevisiae rad50 strain growth inhibition; at 50.0 µM; stronger effect = higher value
Method in brief: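 Yeast carrying a defined DNA repair defect were exposed to test compounds, and growth was compared with vehicle-treated controls to give percent inhibition.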

[2] = NCI Yeast Anticancer Drug Screen. Data for the mec2-1 strain (AID 157); conditions: S. cerevisiae mec2-1 strain, at 50.0 µM, stronger effect = higher value
Method in brief: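 Strain: mec2-1 (DNA repair/cell cycle alteration). Compound exposure, then growth measured; inhibition expressed relative to vehicle.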

[3] = NCI Yeast Anticancer Drug Screen. Data for the sgs1 mgt1 strain (AID 161);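 further: 0% = growth of cultures given vehicle only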; conditions: S. cerevisiae sgs1 mgt1 strain, at 50.0 µM, stronger effect = higher value
Method in brief: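 Genetically altered yeast, compound exposure, growth inhibition relative to vehicle.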

[4] = NCI Yeast Anticancer Drug Screen. Data for the cln2 rad14 strain (AID 165);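 further: 0% = growth equal to vehicle treated cultures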; conditions: S. cerevisiae cln2 rad14 strain, at 50.0 µM, stronger effect = higher value
Method in brief: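 Compounds are applied to the cln2 rad14 yeast strain, and growth is then compared with that of vehicle-treated cultures to give inhibition.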

[5] = NCI Yeast Anticancer Drug Screen. Data for the bub3 strain (AID 167); conditions: S. cerevisiae bub3 mutant strain, at 50.0 µM, stronger effect = higher value
Method in brief: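 Compounds were applied to a genetically altered yeast strain carrying a cell-cycle control defect. Growth inhibition was scored against vehicle-treated controls.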

[6] = NCI Yeast Anticancer Drug Screen. Data for the mlh1 rad18 strain (AID 175); conditions: S. cerevisiae mlh1 rad18 strain growth inhibition; at 50.0 µM; stronger effect = higher value
Method in brief: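 Read-out is yeast growth inhibition, calculated against vehicle-only controls. The compound was applied to a strain engineered with DNA damage repair alterations.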

Measured: growth inhibition

COc1ccc([As]=O)cc1[N+](=O)[O-] (stereo not drawn)
inactive: [1] 13.2% | [2] 1.15% | [3] 11.1% | [4] 14.2% | [5] -19% | [6] 8.2%

CCCCOP(=O)(NCCOC)OCCCC
inactive: [1] -0.05% | [2] 8.05% | [3] -3.1% | [4] 6.9% | [5] 5.25% | [6] 10.2%

COc1ccc(NC(=O)C(=O)C(CC2C(=O)NC(=S)NC2=O)C(=O)c2ccc3ccccc3c2)c([N+](=O)[O-])c1 (stereo not drawn)
inactive: [1] -10.7% | [2] 1.35% | [3] 13.1% | [4] -30.1% | [5] 31.2% | [6] 3.5%

[Pt].c1ccc([PH+](CC[PH+](CC[PH+](c2ccccc2)c2ccccc2)c2ccccc2)CC[PH+](c2ccccc2)c2ccccc2)cc1 (stereo not drawn)
inactive: [1] 22.8% | [2] 14.3% | [3] 25.6% | [4] 8.6% | [5] 16.6% | [6] 8.75%

C[C@]12CC[C@H](O)C[C@H]1CC[C@@H]1[C@@H]2CC[C@]2(C)[C@@H](C3=CC(=O)OC3)[C@@H](O)C[C@]12O
inactive: [1] -6.05% | [2] -15.8% | [3] 2.35% | [4] -16.8% | [5] -0.15% | [6] 8.1%

COc1cccc(C=C(C#N)C#N)c1
inactive: [1] 46.8% | [2] 23.8% | [3] 31.7% | [4] 26.4% | [5] 14.6% | [6] 33.4%

O=S(O)(O)=S.[Co+3].[NH-]CC[NH-].[NH-]CC[NH-].[NH2-].[NH2-]
inactive: [1] -8.05% | [2] -6.85% | [3] 2% | [4] -19.4% | [5] 14.8% | [6] 7.05%

CN1CCN(c2nc(N)c(Br)c(Cl)n2)CC1
inactive: [1] -2.85% | [2] 3.65% | [3] -14.8% | [4] -1.85% | [5] 2.95% | [6] -10.2%

CCCCSP(SCCCC)N1CCCCC1
active: [1] 94.7% | [2] 89.4% | [3] 91.3% | [5] 79.8% | [6] 88%
inactive: [4] 31.1%

COc1ccc(CC#N)cc1
inactive: [1] -51.1% | [2] -5.25% | [3] 19.4% | [4] -35% | [5] 1.4% | [6] 15.2%

CC1=NN(c2ccccc2)C(=O)C1N=Nc1ccc([As](=O)(O)O)c(O)c1 (stereo not drawn)
inactive: [1] 15.9% | [2] -8.6% | [3] -6.8% | [4] -19.9% | [5] -26.5% | [6] -3.65%

c1cc2c3c(cccc3c1)CC2
inactive: [1] -22.4% | [2] 35.4% | [3] -0.65% | [4] -16.3% | [5] 44.4% | [6] -14.6%

CC1=CC(C)C/C=C/C2C3OC3(C)C(C)C3C(Cc4c[nH]c5ccccc45)NC(=O)C23C(=O)C=CC(=O)C1O (stereo not drawn)
active: [1] 88.4% | [2] 92.5% | [3] 92.6% | [4] 91% | [5] 91.3% | [6] 92.1%

CC1(C)CCCC(C)(C)N1[P-]C(=O)[P-]N1C(C)(C)CCCC1(C)C.[C-]#[O+].[C-]#[O+].[C-]#[O+].[C-]#[O+].[C-]#[O+].[C-]#[O+].[Fe].[Fe] (stereo not drawn)
inactive: [1] -11.2% | [2] 3.65% | [3] -2% | [4] 13.6% | [5] -5.7% | [6] 8.45%

C1CC[N-]CC1.C1CC[N-]CC1.[Cl][Pd][Cl]
inactive: [1] 1.25% | [2] 8.8% | [3] 13% | [4] -23.6% | [5] 10.8% | [6] 15.4%

CCC(=O)N(c1ccccc1)C(C)CN1CCC(O)(c2ccccc2)CC1 (stereo not drawn)
inactive: [1] 4.2% | [2] -12.4% | [3] 5.9% | [4] -37% | [5] -10.4% | [6] -8.15%

NC1=NC(=O)C(c2ccccc2)(c2ccccc2)O1
inactive: [1] -1% | [2] -8.6% | [3] 5.95% | [4] -0.65% | [5] -19.3% | [6] -4.15%

COc1ccc([N+](=O)[O-])cc1N=Cc1ccc(N(CCCl)CCCl)cc1C
inactive: [1] 43% | [2] 13.3% | [3] 52.2% | [4] 18.6% | [5] 3.5% | [6] 17.1%

Cc1cc(O)ccc1[N+](=O)[O-]
inactive: [1] 1.15% | [2] -1.2% | [3] 11.8% | [4] 9.6% | [5] 2.9% | [6] 2.95%

COC1CC(OC2C(C)OC(OC3C(C)OC(OC4C(C)OC(O[C@H]5CC[C@@]6(C)C(=CC[C@]7(O)[C@@H]6C[C@@H](OC(C)=O)[C@@]6(C)[C@]7(O)CC[C@@]6(O)C(C)=O)C5)CC4OC)CC3OC)CC2OC)OC(C)C1O (stereo partly drawn)
inactive: [1] -7.85% | [2] -7.45% | [3] -9.55% | [4] -3.7% | [5] -12.7% | [6] -47.1%

CC(=O)C1C(c2ccccc2)C2(C)OC(=O)C(C#N)C12C (stereo not drawn)
inactive: [1] -17.6% | [2] 18.9% | [3] 9% | [4] 32.3% | [5] 21.8% | [6] 33.2%

S=P(NNc1ccccc1)(NNc1ccccc1)c1ccc(Cl)cc1
inactive: [2] -33.1% | [5] 34.6%
active: [1] 75.4% | [3] 81.9% | [4] 82.3% | [6] 83.2%

COC(=O)C1C(OC(=O)C(Cl)(c2ccccc2)c2ccccc2)CC2CCC1N2C (stereo not drawn)
inactive: [1] -5.25% | [2] -6.35% | [3] -19.6% | [4] 7.65% | [5] -21.1% | [6] -6.9%

COP(=O)(OC)C1(C(C)(C)C)CO1 (stereo not drawn)
inactive: [1] -1.75% | [2] -4.9% | [3] 0.65% | [4] -23.1% | [5] -11.6% | [6] 0.5%

CC(OC(N)=O)C(F)(F)C(F)F (stereo not drawn)
inactive: [1] -26.6% | [2] -9.15% | [3] 1.35% | [4] -39.2% | [5] -12.8% | [6] -1.85%

O=C(O)CCC(=O)O
inactive: [1] -8.1% and 5.7% | [2] -16.6% and -2.05% | [3] -22.3% and -6.35% | [4] -41.9% and 13.8% | [5] -28% and -2.05% | [6] -13.1% and 11.2%

O=C1NC(=O)C(Br)C(=O)N1 (tested in a mixture with another compound)
inactive: [1] -8.5% | [2] 8.95% | [3] 0.5% | [4] -19.6% | [5] -1.95% | [6] -0.3%

Cc1ccccc1-n1c(CCl)nc2ccc(Br)cc2c1=O
inactive: [1] 18.4% | [2] 2.6% | [3] 12.6% | [4] 6.05% | [5] 1.35% | [6] 27.1%

COc1ccc(N2CC=C(c3ccccc3)OP2(=O)N2CC2)cc1 (stereo not drawn)
inactive: [1] -20.4% | [2] 25.9% | [3] 5.9% | [4] 18.2% | [5] 0.95% | [6] -7.7%

S=c1nccc[nH]1
inactive: [1] 37.5% | [2] 24.2% | [3] 34.5% | [4] 37.5% | [5] 0.35% | [6] 17.4%

CC[C@@]1(O)C(=O)OCc2c1cc1n(c2=O)Cc2c-1nc1ccccc1c2C=Nc1ccccc1N[C@@H]1c2cc3c(cc2[C@@H](c2cc(OC)c(O)c(OC)c2)[C@H]2C(=O)OC[C@@H]21)OCO3
active: [1] 78.8% and 86.8% | [2] 71.7% and 80.9% | [3] 76.5% and 84.7%
69.9% (inactive) and 85.9% (active): [5]
63% (inactive) and 82% (active): [4]
39.6% (inactive) and 85.8% (active): [6]

N#CCCCl
inactive: [1] -13.7% | [2] -1.9% | [3] 13.6% | [4] -23.4% | [5] -1.65% | [6] -19.8%

CSC(SC)P(=O)(Oc1ccccc1)Oc1ccccc1
inactive: [1] -10.4% | [2] 2.85% | [3] 1.4% | [4] 4.45% | [5] 8.7% | [6] 10.6%

N#CS.[Cr+3].[NH-]CC[NH-].[NH-]CC[NH-].[NH-]CC[NH-]
inactive: [1] 14.8% | [2] -0.5% | [3] 10.2% | [4] 12.8% | [5] -2.75% | [6] 5.05%

[N-]=[N+]=CC(=O)OCC(N)C(=O)O (stereo not drawn)
inactive: [1] 4.5% | [2] -12.8% | [3] -5.35% | [4] 14.1% | [5] -6.7% | [6] -0.6%

CC(N)CCc1ccccc1 (stereo not drawn)
inactive: [1] 2.7% | [2] -19.9% | [3] -1.15% | [4] 24.7% | [5] 3.6% | [6] 12.4%

COC(=O)C1=NNC2(c3ccccc3Sc3ccccc32)C1C(=O)OC (stereo not drawn)
inactive: [1] -8.95% | [2] -8.25% | [3] -12.5% | [4] 25.5% | [5] -18.9% | [6] -11.8%

C=C1CCC2CC1C2(C)C (stereo not drawn)
inactive: [1] 5.95% and 13.7% and -4.1% | [2] 0.75% and -4.25% and -15.2% | [3] 6.5% and -6.65% and -29.8% | [4] 9.45% and -27% and 2.6% | [5] 10.3% and 0.05% and -6.7% | [6] 21.4% and 2.7% and -10.2%
